Data reported in the supplement of paper PMC11732987, “Enantioselective OTUD7B fragment discovery through chemoproteomics screening and high-throughput optimisation” (Communications Chemistry, 2025).

Legend:
Assay in all cases: log2 ratio of Biotin-Ahx-Ub-VS probe labelling (fragment/DMSO); higher = less target engagement (more negative = stronger competition), active = hit call of the paper (q ≤ 0.05, log2 ratio ≤ -1)
Conditions in all cases: compound concentration: 200 uM; treatment time: 3 h
USP16 = USP16 (UniProt Q9Y5T5)
How it was run: (§1)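 Labelled DUBs from HEK293T lysate were NeutrAvidin-enriched, digested with LysC and trypsin, and run by diaPASEF LC-MS/MS. Before that, each 495 µg sample in Tris/CHAPS/IGEPAL buffer with protease inhibitors was treated in triplicate with fragment at 200 µM or vehicle for 3 h, then with Biotin-Ahx-Ub-VS at 0.5 µM final for 1 h. Values are average log2 ratios of fragment over vehicle by unpaired t-test, based on global-median-normalised Spectronaut label-free quantities from proteins with ≥2 unique peptides.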

USP19 = target: T1, USP19 (UniProt O94966)
T1 sequence (whole entry): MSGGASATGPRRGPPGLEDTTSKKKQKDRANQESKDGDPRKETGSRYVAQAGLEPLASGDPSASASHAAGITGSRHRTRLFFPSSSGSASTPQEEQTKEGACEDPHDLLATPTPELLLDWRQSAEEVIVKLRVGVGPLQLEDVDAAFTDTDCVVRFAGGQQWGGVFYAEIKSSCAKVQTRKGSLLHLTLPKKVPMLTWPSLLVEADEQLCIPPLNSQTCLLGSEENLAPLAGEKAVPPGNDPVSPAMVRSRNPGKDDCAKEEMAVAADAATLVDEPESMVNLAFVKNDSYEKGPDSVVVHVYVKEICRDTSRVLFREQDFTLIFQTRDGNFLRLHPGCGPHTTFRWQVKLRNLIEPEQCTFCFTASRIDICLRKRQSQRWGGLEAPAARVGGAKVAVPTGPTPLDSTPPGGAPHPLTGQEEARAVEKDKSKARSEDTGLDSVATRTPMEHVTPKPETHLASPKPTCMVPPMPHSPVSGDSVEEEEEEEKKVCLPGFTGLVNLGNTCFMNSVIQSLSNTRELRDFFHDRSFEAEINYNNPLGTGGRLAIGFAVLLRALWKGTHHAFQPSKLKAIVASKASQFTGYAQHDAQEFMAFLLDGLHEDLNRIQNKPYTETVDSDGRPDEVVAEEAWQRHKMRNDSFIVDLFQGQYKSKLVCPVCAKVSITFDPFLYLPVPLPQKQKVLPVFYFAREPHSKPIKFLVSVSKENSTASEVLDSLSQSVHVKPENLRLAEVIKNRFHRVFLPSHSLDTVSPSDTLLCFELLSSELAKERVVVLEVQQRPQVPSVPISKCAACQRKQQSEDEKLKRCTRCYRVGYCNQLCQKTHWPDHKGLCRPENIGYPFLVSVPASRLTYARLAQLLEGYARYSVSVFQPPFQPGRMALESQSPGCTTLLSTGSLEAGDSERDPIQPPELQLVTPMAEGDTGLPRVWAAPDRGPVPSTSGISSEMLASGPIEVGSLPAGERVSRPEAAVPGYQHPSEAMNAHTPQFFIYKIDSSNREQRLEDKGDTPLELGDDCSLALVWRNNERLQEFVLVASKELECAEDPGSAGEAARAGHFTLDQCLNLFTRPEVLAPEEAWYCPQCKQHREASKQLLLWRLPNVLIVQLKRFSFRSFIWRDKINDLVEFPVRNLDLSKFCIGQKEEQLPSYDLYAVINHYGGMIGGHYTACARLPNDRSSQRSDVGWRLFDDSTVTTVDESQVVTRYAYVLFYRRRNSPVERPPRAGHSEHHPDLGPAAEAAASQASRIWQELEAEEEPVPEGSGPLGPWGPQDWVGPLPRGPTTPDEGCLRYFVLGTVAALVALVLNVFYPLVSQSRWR
How it was run: as §1

USP24 = USP24 (UniProt Q9UPU5)
How it was run: as §1

USP25 = target: T2, USP25 (UniProt Q9UHP3)
T2 sequence (whole entry): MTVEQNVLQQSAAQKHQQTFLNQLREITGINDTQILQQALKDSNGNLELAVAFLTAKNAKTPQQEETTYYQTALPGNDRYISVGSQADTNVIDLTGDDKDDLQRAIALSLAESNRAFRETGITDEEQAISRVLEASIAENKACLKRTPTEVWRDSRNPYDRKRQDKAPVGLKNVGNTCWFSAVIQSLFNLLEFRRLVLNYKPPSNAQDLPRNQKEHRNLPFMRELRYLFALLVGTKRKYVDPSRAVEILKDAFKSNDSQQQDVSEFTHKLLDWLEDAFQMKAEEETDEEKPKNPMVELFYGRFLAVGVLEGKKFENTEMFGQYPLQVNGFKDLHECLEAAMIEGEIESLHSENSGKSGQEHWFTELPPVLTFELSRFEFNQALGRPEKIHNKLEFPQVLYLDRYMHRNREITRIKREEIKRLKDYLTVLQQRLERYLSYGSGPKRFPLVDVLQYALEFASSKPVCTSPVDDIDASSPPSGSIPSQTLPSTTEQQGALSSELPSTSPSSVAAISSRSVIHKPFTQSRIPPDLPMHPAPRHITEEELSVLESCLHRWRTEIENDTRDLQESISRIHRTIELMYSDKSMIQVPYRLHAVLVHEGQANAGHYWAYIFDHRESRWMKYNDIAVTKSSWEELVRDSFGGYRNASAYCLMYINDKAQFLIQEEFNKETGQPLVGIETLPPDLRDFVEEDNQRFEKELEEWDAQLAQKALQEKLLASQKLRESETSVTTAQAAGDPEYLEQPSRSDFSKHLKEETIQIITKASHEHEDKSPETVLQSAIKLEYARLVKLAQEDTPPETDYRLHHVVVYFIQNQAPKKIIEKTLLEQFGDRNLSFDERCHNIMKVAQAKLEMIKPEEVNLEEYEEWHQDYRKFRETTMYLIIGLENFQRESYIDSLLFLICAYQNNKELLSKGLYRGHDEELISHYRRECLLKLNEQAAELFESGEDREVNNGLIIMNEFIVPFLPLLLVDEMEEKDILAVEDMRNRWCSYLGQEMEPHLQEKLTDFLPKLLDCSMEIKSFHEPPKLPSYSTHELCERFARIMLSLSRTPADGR
How it was run: as §1

USP28 = target: T3, USP28 (UniProt Q96RU2)
T3 sequence (whole entry): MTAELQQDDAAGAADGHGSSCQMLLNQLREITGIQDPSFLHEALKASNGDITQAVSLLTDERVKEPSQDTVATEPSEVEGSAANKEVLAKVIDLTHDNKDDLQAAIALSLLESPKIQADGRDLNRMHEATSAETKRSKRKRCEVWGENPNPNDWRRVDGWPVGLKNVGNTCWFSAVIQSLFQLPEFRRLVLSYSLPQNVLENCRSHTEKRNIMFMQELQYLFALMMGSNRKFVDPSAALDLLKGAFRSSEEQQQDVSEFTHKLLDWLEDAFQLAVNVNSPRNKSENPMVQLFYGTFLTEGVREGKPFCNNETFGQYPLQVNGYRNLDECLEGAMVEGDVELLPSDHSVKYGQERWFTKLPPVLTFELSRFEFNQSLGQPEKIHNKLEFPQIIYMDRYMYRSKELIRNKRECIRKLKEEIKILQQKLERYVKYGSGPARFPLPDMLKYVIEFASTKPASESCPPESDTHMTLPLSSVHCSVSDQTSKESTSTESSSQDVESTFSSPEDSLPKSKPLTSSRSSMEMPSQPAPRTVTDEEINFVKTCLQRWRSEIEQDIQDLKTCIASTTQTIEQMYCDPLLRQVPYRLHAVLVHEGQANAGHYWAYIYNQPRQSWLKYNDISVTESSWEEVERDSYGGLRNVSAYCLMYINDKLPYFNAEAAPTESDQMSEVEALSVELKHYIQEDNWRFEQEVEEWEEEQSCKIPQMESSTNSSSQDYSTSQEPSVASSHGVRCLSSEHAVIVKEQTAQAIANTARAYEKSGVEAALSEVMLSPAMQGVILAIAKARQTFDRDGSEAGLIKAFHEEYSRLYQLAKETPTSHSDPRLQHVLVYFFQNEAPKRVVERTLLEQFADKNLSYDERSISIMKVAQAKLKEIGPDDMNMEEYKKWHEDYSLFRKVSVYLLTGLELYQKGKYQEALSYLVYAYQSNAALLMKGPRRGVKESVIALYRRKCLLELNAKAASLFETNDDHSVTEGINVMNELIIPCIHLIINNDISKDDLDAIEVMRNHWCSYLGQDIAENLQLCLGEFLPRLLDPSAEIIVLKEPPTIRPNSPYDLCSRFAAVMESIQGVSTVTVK
How it was run: as §1

Measured: log2 ratio of Biotin-Ahx-Ub-VS probe labelling

USP16, sequence (Q9Y5T5 whole entry, looked up, the tested form may be a part): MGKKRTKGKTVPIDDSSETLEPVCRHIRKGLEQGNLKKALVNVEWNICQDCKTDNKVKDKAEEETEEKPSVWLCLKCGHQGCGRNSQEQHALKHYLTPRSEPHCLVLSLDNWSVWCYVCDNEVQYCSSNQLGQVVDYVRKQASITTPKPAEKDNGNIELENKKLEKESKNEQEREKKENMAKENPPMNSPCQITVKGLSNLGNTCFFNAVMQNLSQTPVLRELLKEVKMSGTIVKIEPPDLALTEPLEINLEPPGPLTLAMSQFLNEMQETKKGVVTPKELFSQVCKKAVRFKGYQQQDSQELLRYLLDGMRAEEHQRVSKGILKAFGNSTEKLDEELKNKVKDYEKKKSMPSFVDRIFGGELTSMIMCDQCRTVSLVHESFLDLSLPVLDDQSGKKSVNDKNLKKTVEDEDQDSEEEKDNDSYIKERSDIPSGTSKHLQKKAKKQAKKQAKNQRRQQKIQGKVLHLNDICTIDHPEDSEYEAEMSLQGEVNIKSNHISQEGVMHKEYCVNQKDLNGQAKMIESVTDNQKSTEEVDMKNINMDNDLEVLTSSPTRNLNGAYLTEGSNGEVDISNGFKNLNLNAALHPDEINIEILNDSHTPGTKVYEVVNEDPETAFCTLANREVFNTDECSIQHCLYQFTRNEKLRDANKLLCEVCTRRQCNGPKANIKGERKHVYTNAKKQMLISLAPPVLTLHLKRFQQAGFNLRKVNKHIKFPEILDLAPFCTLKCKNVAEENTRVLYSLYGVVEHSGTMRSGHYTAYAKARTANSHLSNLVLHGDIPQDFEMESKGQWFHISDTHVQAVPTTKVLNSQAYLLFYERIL
USP24, sequence (Q9UPU5 whole entry): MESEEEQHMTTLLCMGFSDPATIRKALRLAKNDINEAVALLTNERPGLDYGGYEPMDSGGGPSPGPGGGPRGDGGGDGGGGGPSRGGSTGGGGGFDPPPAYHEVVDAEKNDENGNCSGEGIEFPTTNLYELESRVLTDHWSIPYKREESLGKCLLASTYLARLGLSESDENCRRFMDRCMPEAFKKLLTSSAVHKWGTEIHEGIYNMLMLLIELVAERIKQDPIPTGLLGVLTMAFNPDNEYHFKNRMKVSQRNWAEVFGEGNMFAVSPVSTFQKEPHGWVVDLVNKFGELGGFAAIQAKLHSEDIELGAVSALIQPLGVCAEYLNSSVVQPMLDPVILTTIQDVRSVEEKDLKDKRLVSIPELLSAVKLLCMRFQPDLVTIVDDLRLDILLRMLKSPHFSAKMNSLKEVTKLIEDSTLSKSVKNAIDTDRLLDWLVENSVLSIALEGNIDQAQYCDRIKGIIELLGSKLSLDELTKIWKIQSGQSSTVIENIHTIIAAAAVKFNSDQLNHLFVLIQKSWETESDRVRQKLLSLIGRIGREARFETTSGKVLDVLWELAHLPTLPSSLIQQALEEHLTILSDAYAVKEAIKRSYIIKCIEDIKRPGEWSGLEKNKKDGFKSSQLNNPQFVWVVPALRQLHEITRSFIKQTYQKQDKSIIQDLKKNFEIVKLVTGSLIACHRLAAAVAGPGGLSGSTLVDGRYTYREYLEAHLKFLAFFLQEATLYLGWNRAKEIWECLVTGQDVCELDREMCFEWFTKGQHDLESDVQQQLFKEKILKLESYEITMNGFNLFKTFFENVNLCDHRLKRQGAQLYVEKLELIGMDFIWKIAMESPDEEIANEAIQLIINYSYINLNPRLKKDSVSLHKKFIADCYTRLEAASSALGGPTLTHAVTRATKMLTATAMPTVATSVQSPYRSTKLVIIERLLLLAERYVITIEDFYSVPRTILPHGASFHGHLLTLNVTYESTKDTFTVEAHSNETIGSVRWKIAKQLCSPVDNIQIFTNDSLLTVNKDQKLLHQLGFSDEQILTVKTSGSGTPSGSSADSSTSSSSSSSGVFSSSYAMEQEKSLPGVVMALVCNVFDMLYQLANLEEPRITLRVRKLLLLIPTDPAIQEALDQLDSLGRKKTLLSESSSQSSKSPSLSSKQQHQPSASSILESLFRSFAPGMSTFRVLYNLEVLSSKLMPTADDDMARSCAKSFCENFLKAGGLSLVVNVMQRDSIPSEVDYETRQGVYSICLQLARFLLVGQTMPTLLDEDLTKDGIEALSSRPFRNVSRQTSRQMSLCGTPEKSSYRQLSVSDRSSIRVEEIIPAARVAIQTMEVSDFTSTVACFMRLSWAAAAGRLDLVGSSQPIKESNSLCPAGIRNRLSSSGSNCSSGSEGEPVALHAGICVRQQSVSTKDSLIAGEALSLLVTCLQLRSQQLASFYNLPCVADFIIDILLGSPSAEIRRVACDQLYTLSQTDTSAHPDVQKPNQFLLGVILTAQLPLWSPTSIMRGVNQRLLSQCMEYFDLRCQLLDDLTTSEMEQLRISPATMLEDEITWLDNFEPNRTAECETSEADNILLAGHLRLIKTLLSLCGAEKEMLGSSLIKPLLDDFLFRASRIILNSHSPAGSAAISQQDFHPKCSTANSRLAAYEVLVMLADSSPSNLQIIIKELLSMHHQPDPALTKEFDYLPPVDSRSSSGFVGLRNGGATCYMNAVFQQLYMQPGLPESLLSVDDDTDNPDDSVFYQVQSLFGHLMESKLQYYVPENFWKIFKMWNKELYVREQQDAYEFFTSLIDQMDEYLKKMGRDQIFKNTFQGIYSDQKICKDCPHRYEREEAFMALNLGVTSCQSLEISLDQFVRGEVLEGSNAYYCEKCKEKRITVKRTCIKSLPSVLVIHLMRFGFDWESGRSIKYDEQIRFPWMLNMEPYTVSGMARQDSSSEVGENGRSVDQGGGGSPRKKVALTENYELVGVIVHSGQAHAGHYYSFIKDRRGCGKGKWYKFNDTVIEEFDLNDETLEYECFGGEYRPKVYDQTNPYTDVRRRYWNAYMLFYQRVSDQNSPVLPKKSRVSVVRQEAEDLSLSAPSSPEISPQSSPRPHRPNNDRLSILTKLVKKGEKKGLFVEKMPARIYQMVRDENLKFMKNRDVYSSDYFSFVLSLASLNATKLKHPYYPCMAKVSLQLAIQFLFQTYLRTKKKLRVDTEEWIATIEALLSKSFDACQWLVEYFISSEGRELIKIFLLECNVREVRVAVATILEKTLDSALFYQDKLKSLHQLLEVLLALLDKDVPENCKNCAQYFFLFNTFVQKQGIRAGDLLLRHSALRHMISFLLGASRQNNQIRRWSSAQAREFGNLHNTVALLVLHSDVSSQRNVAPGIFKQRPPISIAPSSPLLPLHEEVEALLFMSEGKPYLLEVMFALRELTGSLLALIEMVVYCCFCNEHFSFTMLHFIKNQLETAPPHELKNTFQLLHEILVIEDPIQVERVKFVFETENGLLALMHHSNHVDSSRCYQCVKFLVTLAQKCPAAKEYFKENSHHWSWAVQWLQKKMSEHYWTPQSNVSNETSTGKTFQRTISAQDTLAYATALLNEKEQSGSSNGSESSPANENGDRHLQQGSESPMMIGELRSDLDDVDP

Cc1cccc(C(CNC(=O)CCl)N2CCOCC2)c1.Cl (stereo not given)
inactive: USP16 -0.147 | USP19 0.101 | USP24 0.135 | USP25 -0.355 | USP28 -0.0645
